Reference: PubChem BioAssay (NCI)
The panel holds about 83,000 compounds, 20% with a hit somewhere; the sample as a whole holds those more often.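 The test compound was applied at a single concentration to cells in 96-well plates for 48 hours, and percent growth was recorded.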 Values without a mark were called inactive. Activity calls are given as the source filed them. The calls were made as follows: active = growth percent below 10; inactive = the rest.

The compounds below were run on MDA-MB-468 breast (assay: NCI-60 one-dose screen, 48 h (100 = growth as untreated, 0 = no growth, -100 = all killed)). Details: 10 µM unless noted.

Row | SMILES | growth
1 | Nc1cc(C(=O)O)cc(C(=O)O)c1 | 112%
2 | COC(=O)[C@H](Cc1ccc(O)cc1)NC(=O)[C@@H](OC)[C@@H]1Cc2cc3cc(OC4CC(OC5CC(O)C(O)C(C)O5)C(O)C(C)O4)c(C)c(O)c3c(O)c2C(=O)[C@H]1OC1CC(OC2CC(OC3CC(C)(O)C(O)C(C)O3)C(O)C(C)O2)C(O)C(C)O1 (some centres not stated) | -25.5% (active)
3 | CCOC(=O)c1c(C)[nH]c2ccc(O)cc12 | 102%
4 | CCN(CC)c1ccc(/C=N/NC(=O)c2ccc(NS(C)(=O)=O)cc2)cc1 | 20.2%
5 | O=C(c1ccccc1)c1ccco1 | 118%
6 | O=C(COc1cc(O)c2c(=O)cc(-c3ccccc3)oc2c1)Nc1ccccc1C(F)(F)F | 67.6%
7 | O=S(=O)(c1ccc(NC(=S)NCc2cccnc2)cc1)N1CCCCC1 | 72.3%
8 | Cc1cccc(Oc2ccc(Nc3ncnc4ccc(NC(=O)CN5CCN(C)CC5)cc34)cc2Cl)c1 | -62.9% (active)
9 | O=C1C2=C(Nc3cc([N+](=O)[O-])ccc3N2)OC1c1c2ccccc2cc2ccccc12 (configuration not stated) | 37.3%
10 | CCN(CC)CCCNc1cc(OC)cc2nc3cc(Cl)ccc3nc12 | 11%
11 | N#Cc1ccc(-c2csc(Nc3ccc4nc5n(c(=O)c4c3)CCC5)n2)cc1 | 105%
12 | COc1ccc(S(=O)(=O)Nc2cc(/C=C\c3cc(OC)c(OC)c(OC)c3)ccc2OC)cc1 | 7.65% (active)
13 | CCn1c2ccccc2c2cc(C(O)c3cccc4ncccc34)ccc21 (configuration not stated) | 14.2%
14 | CC/C(=C(/c1ccc(OCCN(C)C)cc1)c1ccc(OC(=O)CCCCC(=O)c2c(C)[nH]c(/C=C3\N=C(c4ccc[nH]4)C=C3OC)c2C)cc1)c1ccccc1 | 47.5%
15 | Clc1ccc(/C=C2\CCCC3=C2N=C2SC=NN2C3c2ccc(Cl)cc2)cc1 (configuration not stated) | 90.4%
16 | O=C(Nc1ccc(Oc2cccc(F)c2)c(Cl)c1)c1cnccn1 | 0.0833% (active)
17 | COc1ccccc1/C=C/C1=C(C)CCC(c2ccccc2OC)C1C (configuration not stated) | 29.7%
18 | O=c1cc(-c2ccccc2)[nH]c(=S)[nH]1 | 115%
19 | CCCCC1C(=O)N(c2ccccc2)N(c2ccccc2)C1=O | 99.5%
20 | CN(C)CCOC(=O)Nc1ccc(Cl)cc1 | 104%
21 | CCc1cccc(C)c1NC(=O)c1sc2nc3c(cc2c1N)CCCCC3 | 10.8%
22 | COc1cc2nc(N3CCCC3)nc(NCc3ccccc3)c2cc1OC | 45.2%
23 | Nc1cc(-c2nc3sccn3c2-c2ccnc(NCCCNS(=O)(=O)c3ccc(F)cc3)n2)ccc1F | 41.7%
24 | CNC(=O)CCN1CCN(CC/C=C2\c3ccccc3Sc3ccc(Cl)cc32)CC1 | 72.5%
25 | Cc1[nH]c(C(=O)Nc2ccccc2OC2CCN(CCN3CCOCC3)CC2)c(Cl)c1Cl | 91.6%
26 | COc1cc([C@H]2OC[C@H]3[C@@H]2CO[C@@H]3c2ccc(O)c(OC)c2)ccc1O | 100%
27 | O=c1oc2ccccc2c(Cl)c1Cl | 4.65% (active)
